Reference: PubChem BioAssay
For some of these results: Entries with a potency or affinity are not part of this list. Activity calls are given as the source filed them. Unless noted, how the calls were made is not given here.

Key:
[1] = antimalarial activity against Dd2 strain (AID 2302;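 active means growth inhibition above 50% at the single 2 µM test dose, taken to imply half-maximal potency below 2 µM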;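 further: 0% = DMSO untreated growth and 100% = chloroquine plus artemisinin killed control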); conditions: P. falciparum Dd2 in RBCs, LDH growth readout, 72 h; at 2 µM; hits give high values
[2] = HepG2 cytotoxicity, primary screen, cytotoxicity control for P. falciparum antimalarial project, cell-based, ATP luminescence (AID 2303;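 active means inhibition above 50%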;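 further: 0% = DMSO wells and 100% = digitonin-killed cells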); conditions: HepG2 viability, 24-48 h, at 10 µM, hits give high values
[3] = target: L-lactate dehydrogenase (Plasmodium falciparum (isolate CDC / Honduras)) (UniProt Q27743); experiment: PfLDH activity inhibition – cell lysate, 3D7 strain, counter-screen for P. falciparum growth inhibition project (AID 2304);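 further: 0% = vehicle and 100% = reference inhibitor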; conditions: P. falciparum 3D7 crude extract, LDH APAD/NBT absorbance; at 2 µM; hits give high values
[4] = inhibition of 3D7 malaria parasite growth – strain 3D7 (AID 2306);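 further: 0% = DMSO wells and 100% = chloroquine plus artemisinin control wells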; conditions: P. falciparum 3D7 erythrocytic growth, LDH absorbance, 72 h; at 2 µM; hits give high values
[5] = target: Calcium-dependent protein kinase 1 (Plasmodium falciparum (isolate 3D7)) (UniProt P62344); experiment: PfCDPK1 kinase inhibitors, biochemical, TCAMS library (AID 1159585; cut-off not given, nearly all actives have IC50 up to about 0.98 µM;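 further: inhibitors leave more ATP so luminescence rises with inhibition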); conditions: recombinant PfCDPK1, Kinase-Glo ATP depletion luminescence
[6] = target: Plasmodium falciparum protein kinase 6 (PK6, PF3D7_1337100) (UniProt Q8IDW1); experiment: PfPK6 kinase inhibitors, biochemical, TCAMS library (AID 1159586); conditions: recombinant PfPK6, Kinase-Glo ATP depletion luminescence
[7] = target: Protein kinase 7 (PK7), Plasmodium falciparum 3D7 (PF3D7_0213400) (UniProt Q7YTF7); experiment: inhibition of Plasmodium PK7 catalytic activity – biochemical, TCAMS antimalarial set, Kinase-Glo luminescence (AID 1159587); conditions: recombinant PfPK7, Kinase-Glo ATP depletion luminescence
[8] = target: Calcium-dependent protein kinase 4 (Plasmodium falciparum (isolate 3D7)) (UniProt Q8IBS5); experiment: PfCDPK4 kinase inhibitors, biochemical, TCAMS library (AID 1159588; cut-off not given, nearly all actives have IC50 up to about 0.91 µM); conditions: recombinant PfCDPK4, Kinase-Glo ATP depletion luminescence
Chain of Calcium-dependent protein kinase 4 (Plasmodium falciparum (isolate 3D7)) (Q8IBS5 whole entry, looked up): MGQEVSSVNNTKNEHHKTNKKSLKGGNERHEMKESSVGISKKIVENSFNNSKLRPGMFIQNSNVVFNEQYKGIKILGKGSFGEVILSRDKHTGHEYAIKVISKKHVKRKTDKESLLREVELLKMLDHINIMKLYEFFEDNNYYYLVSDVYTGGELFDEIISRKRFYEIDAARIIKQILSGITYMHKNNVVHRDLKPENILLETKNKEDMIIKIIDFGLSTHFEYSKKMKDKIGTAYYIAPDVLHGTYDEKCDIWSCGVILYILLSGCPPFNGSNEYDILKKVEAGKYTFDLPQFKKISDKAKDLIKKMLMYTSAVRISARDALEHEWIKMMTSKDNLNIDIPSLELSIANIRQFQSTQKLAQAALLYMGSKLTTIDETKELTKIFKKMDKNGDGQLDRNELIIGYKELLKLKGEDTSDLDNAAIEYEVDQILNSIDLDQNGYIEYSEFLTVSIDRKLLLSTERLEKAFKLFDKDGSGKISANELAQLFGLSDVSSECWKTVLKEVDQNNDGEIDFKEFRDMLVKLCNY

Chain of Protein kinase 7 (PK7), Plasmodium falciparum 3D7 (PF3D7_0213400) (Q7YTF7 1-343): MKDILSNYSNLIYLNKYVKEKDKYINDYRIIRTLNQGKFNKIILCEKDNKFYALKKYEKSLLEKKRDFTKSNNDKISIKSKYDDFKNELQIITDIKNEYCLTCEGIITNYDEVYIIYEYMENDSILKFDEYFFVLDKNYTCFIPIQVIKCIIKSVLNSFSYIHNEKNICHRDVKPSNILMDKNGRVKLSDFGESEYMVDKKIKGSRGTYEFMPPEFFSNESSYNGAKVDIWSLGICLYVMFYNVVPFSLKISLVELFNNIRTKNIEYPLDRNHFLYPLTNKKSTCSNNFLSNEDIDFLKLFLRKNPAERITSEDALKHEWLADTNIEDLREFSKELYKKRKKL
Chain of Plasmodium falciparum protein kinase 6 (PK6, PF3D7_1337100) (Q8IDW1 1-305): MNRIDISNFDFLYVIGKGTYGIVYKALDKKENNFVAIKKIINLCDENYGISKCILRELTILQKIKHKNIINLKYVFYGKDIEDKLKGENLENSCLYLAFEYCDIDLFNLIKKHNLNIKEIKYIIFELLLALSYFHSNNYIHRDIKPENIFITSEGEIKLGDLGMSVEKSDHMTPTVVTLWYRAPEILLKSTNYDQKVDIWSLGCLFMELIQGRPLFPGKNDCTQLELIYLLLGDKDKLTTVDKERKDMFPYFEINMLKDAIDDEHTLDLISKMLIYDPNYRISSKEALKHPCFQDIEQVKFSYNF
Chain of Calcium-dependent protein kinase 1 (Plasmodium falciparum (isolate 3D7)) (P62344 whole entry, looked up): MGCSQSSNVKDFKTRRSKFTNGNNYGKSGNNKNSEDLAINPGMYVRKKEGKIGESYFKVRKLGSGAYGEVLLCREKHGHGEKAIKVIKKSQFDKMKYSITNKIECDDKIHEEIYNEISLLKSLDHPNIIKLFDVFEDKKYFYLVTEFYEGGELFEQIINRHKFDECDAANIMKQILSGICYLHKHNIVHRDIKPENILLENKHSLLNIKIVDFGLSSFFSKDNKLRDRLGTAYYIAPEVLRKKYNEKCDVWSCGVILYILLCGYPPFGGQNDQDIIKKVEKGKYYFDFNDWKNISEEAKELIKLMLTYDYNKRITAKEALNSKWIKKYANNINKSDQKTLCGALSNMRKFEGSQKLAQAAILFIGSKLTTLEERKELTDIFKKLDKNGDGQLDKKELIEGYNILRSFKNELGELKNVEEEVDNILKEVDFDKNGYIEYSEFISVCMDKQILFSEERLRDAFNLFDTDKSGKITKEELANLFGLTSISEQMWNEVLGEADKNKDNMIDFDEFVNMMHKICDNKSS
Chain of L-lactate dehydrogenase (Plasmodium falciparum (isolate CDC / Honduras)) (Q27743 whole entry, looked up): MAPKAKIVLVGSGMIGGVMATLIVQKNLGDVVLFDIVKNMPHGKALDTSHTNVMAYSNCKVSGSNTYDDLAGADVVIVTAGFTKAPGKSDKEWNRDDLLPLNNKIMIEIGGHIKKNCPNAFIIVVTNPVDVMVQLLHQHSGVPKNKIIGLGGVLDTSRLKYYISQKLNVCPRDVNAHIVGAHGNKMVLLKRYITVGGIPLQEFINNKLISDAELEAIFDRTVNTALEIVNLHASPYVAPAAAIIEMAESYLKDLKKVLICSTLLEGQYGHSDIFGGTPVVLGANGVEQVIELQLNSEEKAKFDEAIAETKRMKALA

OCCN1CCN(Cc2ccc(-c3cccc(-c4nc5ccc(C(F)(F)F)cc5[nH]4)c3)cc2)CC1
inactive: inhibition [2] 29% | inhibition [3] 0% | outcome [5] | outcome [6] | outcome [7] | outcome [8]
active: growth inhibition [1] 83% | growth inhibition [4] 99%

CCCc1cc(Cc2cnc(N)nc2N)cc(OC)c1OC
active: growth inhibition [4] 87%
inactive: growth inhibition [1] 4% | inhibition [2] 2% | inhibition [3] 6% | outcome [5] | outcome [6] | outcome [7] | outcome [8]

Cc1cc2c(cc1C(F)(F)F)N(C(=O)Nc1cc(OCCN(C)C)cc(C(F)(F)F)c1)CC2
active: growth inhibition [4] 101%
inactive: growth inhibition [1] 19% | inhibition [2] 16% | inhibition [3] 0% | outcome [5] | outcome [6] | outcome [7] | outcome [8]

Cc1cccc(Nc2nccc(NCC(O)c3ccc(C(F)(F)F)cc3)n2)c1 (stereo not drawn)
active: growth inhibition [1] 54% | growth inhibition [4] 101%
inactive: inhibition [2] 11% | inhibition [3] 0% | outcome [5] | outcome [6] | outcome [7] | outcome [8]

Cc1cccc(C(=O)Nc2ccnc(N3CCC(N(C)Cc4cccc(O)c4)CC3)c2)c1
active: growth inhibition [4] 95%
inactive: growth inhibition [1] 41% | inhibition [2] 7% | inhibition [3] -1% | outcome [5] | outcome [6] | outcome [7] | outcome [8]

C[C@@H]1CCC[C@H](C)N1C[C@@H](O)CNS(=O)(=O)c1cccc(C(F)(F)F)c1
active: growth inhibition [4] 99%
inactive: growth inhibition [1] 2% | inhibition [2] 4% | inhibition [3] -4% | outcome [5] | outcome [6] | outcome [7] | outcome [8]

CCc1ccc(NC(=O)c2ccc(CN3CCCN(Cc4ccc(C)s4)CC3)cc2)cc1
active: growth inhibition [4] 87%
inactive: growth inhibition [1] -2% | inhibition [2] 48% | inhibition [3] -2% | outcome [5] | outcome [6] | outcome [7] | outcome [8]

CC(C)NCc1ccc(-c2ccc(-c3nc4ccc(C(F)(F)F)cc4[nH]3)cc2)cc1
inactive: inhibition [2] 16% | inhibition [3] 0% | outcome [5] | outcome [6] | outcome [7] | outcome [8]
active: growth inhibition [1] 98% | growth inhibition [4] 100%

CC(C)c1cc2c(ccc3nc(N)nc(N)c32)o1
active: inhibition [2] 66% | growth inhibition [4] 99%
inactive: growth inhibition [1] 37% | inhibition [3] 3% | outcome [5] | outcome [6] | outcome [7] | outcome [8]

N#Cc1ccc(-c2ccc(C(=O)NC3CCN(CCN4CCC(c5cn(CCOC6CCCCO6)c6ccccc56)CC4)CC3)cc2)cc1 (stereo not drawn)
inactive: inhibition [2] 48% | inhibition [3] 2% | outcome [5] | outcome [6] | outcome [7] | outcome [8]
active: growth inhibition [1] 86% | growth inhibition [4] 99%

FC(F)(F)c1ccc2nc(-c3ccc(-c4cccc(CNCc5cnn(-c6ccccc6)n5)c4)s3)[nH]c2c1
active: growth inhibition [1] 91% | growth inhibition [4] 101%
inactive: inhibition [2] 38% | inhibition [3] -2% | outcome [5] | outcome [6] | outcome [7] | outcome [8]

Clc1ccc2c(NCc3ccccc3)ccnc2c1
inactive: inhibition [2] 40% | inhibition [3] 1% | outcome [5] | outcome [6] | outcome [7] | outcome [8]
active: growth inhibition [1] 100% | growth inhibition [4] 101%

CN(C)c1ccc(C=CC(=O)NC(=O)c2ccccc2O)cc1
inactive: inhibition [2] 6% | inhibition [3] -1% | outcome [5] | outcome [6] | outcome [7] | outcome [8]
active: growth inhibition [1] 97% | growth inhibition [4] 92%

O=C1CCCN1CCCNCc1ccc(-c2ccc(-c3nc4ccc(C(F)(F)F)cc4[nH]3)cc2)cc1
active: growth inhibition [1] 98% | growth inhibition [4] 101%
inactive: inhibition [2] 10% | inhibition [3] -5% | outcome [5] | outcome [6] | outcome [7] | outcome [8]

Cc1cccc2c(C(=O)NC3CCN(Cc4ccccc4)CC3)cc(-c3cccnc3)nc12
active: growth inhibition [4] 81%
inactive: growth inhibition [1] 10% | inhibition [2] 12% | inhibition [3] -2% | outcome [5] | outcome [6] | outcome [7] | outcome [8]

CCc1ccc(-n2c(NC(=O)c3ccccc3)nc3ccc(S(=O)(=O)NC(C)C(C)C)cc32)cc1 (stereo not drawn)
active: growth inhibition [4] 88%
inactive: growth inhibition [1] -4% | inhibition [2] 48% | inhibition [3] 0% | outcome [5] | outcome [6] | outcome [7] | outcome [8]

O=C(Cn1cc(C(F)(F)F)cc(Cl)c1=O)N1CCN(S(=O)(=O)c2ccc(Cl)cc2)CC1
active: growth inhibition [1] 69% | growth inhibition [4] 99%
inactive: inhibition [2] 14% | inhibition [3] 0% | outcome [5] | outcome [6] | outcome [7] | outcome [8]

CN(CCCCCN1CCC(NC(=O)Nc2ccc(Oc3ccccc3)cc2)C1)C(=O)/C=C/c1ccc(Cl)c(Cl)c1 (stereo not drawn)
active: inhibition [2] 50% | growth inhibition [4] 98%
inactive: growth inhibition [1] 14% | inhibition [3] -2% | outcome [5] | outcome [6] | outcome [7] | outcome [8]

CCOc1ccc(C(C)NC(=O)Nc2ccccc2)cc1OCC (stereo not drawn)
active: growth inhibition [1] 95% | growth inhibition [4] 96%
inactive: inhibition [2] 14% | inhibition [3] 1% | outcome [5] | outcome [6] | outcome [7] | outcome [8]

COc1cc(C2CCN(CCCCNC(=O)c3ccc(NC(=O)c4ccc(Cl)c(Cl)c4)cc3)CC2)ccc1OC(C)C
inactive: inhibition [2] 45% | inhibition [3] -5% | outcome [5] | outcome [6] | outcome [7] | outcome [8]
active: growth inhibition [1] 96% | growth inhibition [4] 101%

COc1ccc(CN(C)CC(O)COc2ccc(NC(=O)c3cccc4c(=O)c5cccc(OC)c5[nH]c34)cc2)cc1OC (stereo not drawn)
inactive: inhibition [3] -3% | outcome [5] | outcome [6] | outcome [7] | outcome [8]
active: growth inhibition [1] 65% | inhibition [2] 72% | growth inhibition [4] 93%

CC[C@H](C)CNC(=O)c1cncc(-c2ccc(CNC3Cc4ccccc4C3)cc2)c1
inactive: inhibition [2] 14% | inhibition [3] 3% | outcome [5] | outcome [6] | outcome [7] | outcome [8]
active: growth inhibition [1] 95% | growth inhibition [4] 101%

CCCN(CCC)C(=S)N=Nc1c(O)[nH]c2ccccc12
inactive: inhibition [2] 28% | inhibition [3] -3% | outcome [5] | outcome [6] | outcome [7] | outcome [8]
active: growth inhibition [1] 86% | growth inhibition [4] 97%

CS(=O)(=O)CCNCc1ccc(-c2ccc3c(Nc4ccc(Cl)cc4F)ccnc3c2)o1
inactive: inhibition [2] 6% | inhibition [3] -3% | outcome [5] | outcome [6] | outcome [7] | outcome [8]
active: growth inhibition [1] 98% | growth inhibition [4] 99%

CON=C1CCC(Cn2ccnc2)(c2ccc(Cl)cc2Cl)CC1 (stereo not drawn)
inactive: inhibition [2] 7% | inhibition [3] -5% | outcome [5] | outcome [6] | outcome [7] | outcome [8]
active: growth inhibition [1] 56% | growth inhibition [4] 100%

CCOc1ccc2c(NN=Cc3cccc(F)c3)cc(C)nc2c1
inactive: inhibition [2] 0% | inhibition [3] 7% | outcome [5] | outcome [6] | outcome [7] | outcome [8]
active: growth inhibition [1] 100% | growth inhibition [4] 100%

O=C(/C=C/c1ccc(Cl)c(Cl)c1)NCC(CCCN1CCC(c2c[nH]c3ccccc23)CC1)c1ccccc1 (stereo not drawn)
inactive: growth inhibition [1] 46% | inhibition [3] 3% | outcome [5] | outcome [6] | outcome [7] | outcome [8]
active: inhibition [2] 98% | growth inhibition [4] 100%

COc1ccc(CNCc2ccc(-c3ccc(-c4nc5c(C)cccc5[nH]4)cc3)cc2)cc1
active: growth inhibition [1] 97% | inhibition [2] 53% | growth inhibition [4] 101%
inactive: inhibition [3] 2% | outcome [5] | outcome [6] | outcome [7] | outcome [8]

Nc1ncc(-c2ccsc2)c2ccc(-c3cc(NCc4ccccc4)ncn3)cc12
active: growth inhibition [1] 86% | growth inhibition [4] 101%
inactive: inhibition [2] 0% | inhibition [3] 3% | outcome [5] | outcome [6] | outcome [7] | outcome [8]

CCOc1cc(Cl)c(C(C)NC(=O)c2cccc(OC)c2)cc1OCC (stereo not drawn)
active: growth inhibition [1] 92% | growth inhibition [4] 98%
inactive: inhibition [2] 29% | inhibition [3] 6% | outcome [5] | outcome [6] | outcome [7] | outcome [8]

Cc1cc(Nc2ccc(OCc3ccccc3Cl)cc2)c2cc(Cl)ccc2n1
active: growth inhibition [1] 58% | growth inhibition [4] 100%
inactive: inhibition [2] 33% | inhibition [3] 5% | outcome [5] | outcome [6] | outcome [7] | outcome [8]

CC(Oc1ccc(Cl)cc1Cl)c1nc(-c2ccc(NC(=O)c3ccco3)cc2)no1 (stereo not drawn)
active: growth inhibition [1] 82% | growth inhibition [4] 92%
inactive: inhibition [2] 7% | inhibition [3] 0% | outcome [5] | outcome [6] | outcome [7] | outcome [8]

NC1=NC(c2ccccc2)(c2ccccc2)C(=O)N1CCCCc1ccccc1
active: growth inhibition [1] 81% | growth inhibition [4] 96%
inactive: inhibition [2] 14% | inhibition [3] -2% | outcome [5] | outcome [6] | outcome [7] | outcome [8]

CN(C)Cc1cccc(-c2ccc3ccnc(N)c3c2)c1
inactive: inhibition [2] 21% | inhibition [3] 3% | outcome [5] | outcome [6] | outcome [7] | outcome [8]
active: growth inhibition [1] 74% | growth inhibition [4] 99%

COc1ccc2nccc(N3CCC(O)(CCNCc4ccc5c(n4)NC(=O)CO5)CC3)c2n1
inactive: growth inhibition [1] 24% | inhibition [2] 18% | inhibition [3] -4% | outcome [5] | outcome [6] | outcome [7] | outcome [8]
active: growth inhibition [4] 100%

N#Cc1ccc2c(c1)CCN(CCC1CCC(NC(=O)c3ccc(-c4ccccc4)s3)CC1)CC2 (stereo not drawn)
inactive: growth inhibition [1] 36% | inhibition [2] 6% | inhibition [3] 0% | outcome [5] | outcome [6] | outcome [7] | outcome [8]
active: growth inhibition [4] 99%

COc1ccc2oc(=O)c(C#N)c(O)c2c1
inactive: growth inhibition [1] -4% | inhibition [2] -2% | inhibition [3] 2% | outcome [5] | outcome [6] | outcome [7] | outcome [8]
active: growth inhibition [4] 99%

Cc1ccc(C)c(Cn2ccc3nc(N)nc(N)c32)c1
inactive: growth inhibition [1] 3% | inhibition [3] -1% | outcome [5] | outcome [6] | outcome [7] | outcome [8]
active: inhibition [2] 65% | growth inhibition [4] 97%

Cc1cccc2[nH]c(-c3cccc(-c4ccc(NC(=O)CC5NC(=O)c6ccccc65)cc4)c3)nc12 (stereo not drawn)
inactive: inhibition [2] 30% | inhibition [3] -7% | outcome [5] | outcome [6] | outcome [7] | outcome [8]
active: growth inhibition [1] 67% | growth inhibition [4] 100%

CCc1ccc(CN2CCC(CNC(=O)c3cc(-c4cccc(Cl)c4)cs3)C2)cc1 (stereo not drawn)
inactive: growth inhibition [1] 19% | inhibition [2] 27% | inhibition [3] 4% | outcome [5] | outcome [6] | outcome [7] | outcome [8]
active: growth inhibition [4] 88%

NC1CCN(Cc2ccc(-c3cccc(-c4nc5ccc(F)cc5[nH]4)c3)cc2)C1 (stereo not drawn)
active: growth inhibition [4] 100%
inactive: growth inhibition [1] 16% | inhibition [2] 47% | inhibition [3] 3% | outcome [5] | outcome [6] | outcome [7] | outcome [8]
